# Reference: the supplement of paper PMC4466140
# B1: unnamed (peptide)
# chain: VKPRQLFPIPLNKVD
# B2: unnamed (peptide)
# chain: DFTLPPPPPPPGLDE
# B3: unnamed (peptide)
# chain: ITHRLRISIPGITGR
# Target: CaNbp2
# Experiment: SPOT peptide array binding signal intensity (averaged, normalized) (arbitrary units (background-subtracted, floor 0; scale differs between SH3 domains)); higher = stronger binding of the SH3 domain to the peptide
# Procedure, shortened: (§1)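 GST-fused SH3 domains, from four yeast species, were produced in E. coli BL21(DE3) and captured on glutathione Sepharose. Membranes of cellulose carrying synthetic 15-mer peptides, in which cysteines had been replaced by serines, were exposed to each domain at 10 μg/ml overnight at 4°C in TBS-based blocking buffer. After anti-GST antibody, an HRP anti-mouse secondary and luminol, spots were imaged and quantified using Genespotter. Binding signal is normalized and background-subtracted spot intensity, averaged over replicates, in arbitrary units that differ between domains.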
row,Binder,SPOT peptide array binding signal intensity
1,B1,105
2,B2,20
3,B3,454

# Target: CaRvs167
# Experiment: as above
# Procedure, shortened: as §1
row,Binder,SPOT peptide array binding signal intensity
1,B1,54.5
2,B2,≤ 0
3,B3,636

# Target: CaRvs167-3
# Experiment: as above
# Procedure, shortened: as §1
row,Binder,SPOT peptide array binding signal intensity
1,B1,3
2,B2,≤ 0
3,B3,2400

# Target: CaSho1
# Experiment: as above
# Procedure, shortened: as §1
row,Binder,SPOT peptide array binding signal intensity
1,B1,30
2,B2,≤ 0
3,B3,855

# Target: CaSla1-D1-D2
# Experiment: as above
# Procedure, shortened: as §1
row,Binder,SPOT peptide array binding signal intensity
1,B1,≤ 0
2,B2,≤ 0
3,B3,28

# Target: CaSla1-D3
# Experiment: as above
# Procedure, shortened: as §1
row,Binder,SPOT peptide array binding signal intensity
1,B1,3.25
2,B2,≤ 0
3,B3,454

# Target: ScAbp1
# Experiment: as above
# Procedure, shortened: as §1
row,Binder,SPOT peptide array binding signal intensity
1,B1,71
2,B2,≤ 0
3,B3,23

# Target: ScBbc1
# Experiment: as above
# Procedure, shortened: as §1
row,Binder,SPOT peptide array binding signal intensity
1,B1,≤ 0
2,B2,≤ 0
3,B3,16.8

# Target: ScBem1-D1
# Experiment: as above
# Procedure, shortened: as §1
row,Binder,SPOT peptide array binding signal intensity
1,B1,≤ 0
2,B2,≤ 0
3,B3,44.5

# Target: ScBzz1-D1
# Experiment: as above
# Procedure, shortened: as §1
row,Binder,SPOT peptide array binding signal intensity
1,B1,17
2,B2,≤ 0
3,B3,100

# Target: ScBzz1-D2
# Experiment: as above
# Procedure, shortened: as §1
row,Binder,SPOT peptide array binding signal intensity
1,B1,135
2,B2,1
3,B3,442

# Target: ScCyk3
# Experiment: as above
# Procedure, shortened: as §1
row,Binder,SPOT peptide array binding signal intensity
1,B1,3
2,B2,0.5
3,B3,72

# Target: ScFus1
# Experiment: as above
# Procedure, shortened: as §1
row,Binder,SPOT peptide array binding signal intensity
1,B1,11
2,B2,3
3,B3,2080

# Target: ScHof1
# Experiment: as above
# Procedure, shortened: as §1
row,Binder,SPOT peptide array binding signal intensity
1,B1,3.75
2,B2,14.8
3,B3,2

# Target: ScHse1
# Experiment: as above
# Procedure, shortened: as §1
row,Binder,SPOT peptide array binding signal intensity
1,B1,196
2,B2,≤ 0
3,B3,2140

# Target: ScLsb1
# Experiment: as above
# Procedure, shortened: as §1
row,Binder,SPOT peptide array binding signal intensity
1,B1,374
2,B2,≤ 0
3,B3,33.5

# Target: ScLsb2
# Experiment: as above
# Procedure, shortened: as §1
row,Binder,SPOT peptide array binding signal intensity
1,B1,201
2,B2,3.5
3,B3,22

# Target: ScLsb3
# Experiment: as above
# Procedure, shortened: as §1
row,Binder,SPOT peptide array binding signal intensity
1,B1,54.5
2,B2,≤ 0
3,B3,282

# Target: ScLsb4
# Experiment: as above
# Procedure, shortened: as §1
row,Binder,SPOT peptide array binding signal intensity
1,B1,≤ 0
2,B2,≤ 0
3,B3,20

# Target: ScMyo3
# Experiment: as above
# Procedure, shortened: as §1
row,Binder,SPOT peptide array binding signal intensity
1,B1,2
2,B2,2030
3,B3,≤ 0

# Target: ScMyo5
# Experiment: as above
# Procedure, shortened: as §1
row,Binder,SPOT peptide array binding signal intensity
1,B1,4
2,B2,1990
3,B3,1.5

# Target: ScNbp2
# Experiment: as above
# Procedure, shortened: as §1
row,Binder,SPOT peptide array binding signal intensity
1,B1,18
2,B2,18
3,B3,397

# Target: ScPex13
# Experiment: as above
# Procedure, shortened: as §1
row,Binder,SPOT peptide array binding signal intensity
1,B1,1.5
2,B2,≤ 0
3,B3,50.2

# Target: ScRvs167
# Experiment: as above
# Procedure, shortened: as §1
row,Binder,SPOT peptide array binding signal intensity
1,B1,48.3
2,B2,3.33
3,B3,163

# Target: ScSho1
# Experiment: as above
# Procedure, shortened: as §1
row,Binder,SPOT peptide array binding signal intensity
1,B1,139
2,B2,≤ 0
3,B3,2380

# Target: ScSla1-D1-D2
# Experiment: as above
# Procedure, shortened: as §1
row,Binder,SPOT peptide array binding signal intensity
1,B1,1.5
2,B2,≤ 0
3,B3,267

# Target: ScSla1-D3
# Experiment: as above
# Procedure, shortened: as §1
row,Binder,SPOT peptide array binding signal intensity
1,B1,≤ 0
2,B2,≤ 0
3,B3,69

# Target: SpAbp1-D1
# Experiment: as above
# Procedure, shortened: as §1
row,Binder,SPOT peptide array binding signal intensity
1,B1,29
2,B2,≤ 0
3,B3,91.5

# Target: SpBbc1
# Experiment: as above
# Procedure, shortened: as §1
row,Binder,SPOT peptide array binding signal intensity
1,B1,≤ 0
2,B2,≤ 0
3,B3,57.2

# Target: SpBzz1-D1
# Experiment: as above
# Procedure, shortened: as §1
row,Binder,SPOT peptide array binding signal intensity
1,B1,156
2,B2,1300
3,B3,486

# Target: SpBzz1-D2
# Experiment: as above
# Procedure, shortened: as §1
row,Binder,SPOT peptide array binding signal intensity
1,B1,≤ 0
2,B2,2.5
3,B3,1

# Target: SpCyk3
# Experiment: as above
# Procedure, shortened: as §1
row,Binder,SPOT peptide array binding signal intensity
1,B1,≤ 0
2,B2,≤ 0
3,B3,30

# Target: SpHof1
# Experiment: as above
# Procedure, shortened: as §1
row,Binder,SPOT peptide array binding signal intensity
1,B1,11.5
2,B2,2
3,B3,272

# Target: SpHof1-2
# Experiment: as above
# Procedure, shortened: as §1
row,Binder,SPOT peptide array binding signal intensity
1,B1,5.5
2,B2,2.5
3,B3,31

# Target: SpHof1-3
# Experiment: as above
# Procedure, shortened: as §1
row,Binder,SPOT peptide array binding signal intensity
1,B1,310
2,B2,1.5
3,B3,461

# Target: SpHse1
# Experiment: as above
# Procedure, shortened: as §1
row,Binder,SPOT peptide array binding signal intensity
1,B1,84.5
2,B2,≤ 0
3,B3,625

# Target: SpLsb1
# Experiment: as above
# Procedure, shortened: as §1
row,Binder,SPOT peptide array binding signal intensity
1,B1,133
2,B2,≤ 0
3,B3,10.8

# Target: SpLsb4
# Experiment: as above
# Procedure, shortened: as §1
row,Binder,SPOT peptide array binding signal intensity
1,B1,28.5
2,B2,≤ 0
3,B3,108

# Target: SpMyo1
# Experiment: as above
# Procedure, shortened: as §1
row,Binder,SPOT peptide array binding signal intensity
1,B1,3.25
2,B2,1210
3,B3,3

# Target: SpNbp2
# Experiment: as above
# Procedure, shortened: as §1
row,Binder,SPOT peptide array binding signal intensity
1,B1,21.5
2,B2,9
3,B3,802

# Target: SpPex13
# Experiment: as above
# Procedure, shortened: as §1
row,Binder,SPOT peptide array binding signal intensity
1,B1,6
2,B2,≤ 0
3,B3,124

# Target: SpRvs167
# Experiment: as above
# Procedure, shortened: as §1
row,Binder,SPOT peptide array binding signal intensity
1,B1,10
2,B2,≤ 0
3,B3,115

# Target: SpSla1-D1-D2
# Experiment: as above
# Procedure, shortened: as §1
row,Binder,SPOT peptide array binding signal intensity
1,B1,≤ 0
2,B2,≤ 0
3,B3,1

# Target: SpSla1-D3
# Experiment: as above
# Procedure, shortened: as §1
row,Binder,SPOT peptide array binding signal intensity
1,B1,≤ 0
2,B2,≤ 0
3,B3,6.5

# Target: AgAbp1
# Experiment: as above
# Procedure, shortened: as §1
row,Binder,SPOT peptide array binding signal intensity
1,B2,5
2,B3,4.5

# Target: AgBbc1
# Experiment: as above
# Procedure, shortened: as §1
row,Binder,SPOT peptide array binding signal intensity
1,B2,≤ 0
2,B3,199

# Target: AgBem1-D1
# Experiment: as above
# Procedure, shortened: as §1
row,Binder,SPOT peptide array binding signal intensity
1,B2,≤ 0
2,B3,314

# Target: AgBzz1-D1
# Experiment: as above
# Procedure, shortened: as §1
row,Binder,SPOT peptide array binding signal intensity
1,B2,≤ 0
2,B3,121

# Target: AgBzz1-D2
# Experiment: as above
# Procedure, shortened: as §1
row,Binder,SPOT peptide array binding signal intensity
1,B2,≤ 0
2,B3,236

# Target: AgCyk3
# Experiment: as above
# Procedure, shortened: as §1
row,Binder,SPOT peptide array binding signal intensity
1,B2,≤ 0
2,B3,10

# Target: AgFus1
# Experiment: as above
# Procedure, shortened: as §1
row,Binder,SPOT peptide array binding signal intensity
1,B2,≤ 0
2,B3,1770

# Target: AgHof1
# Experiment: as above
# Procedure, shortened: as §1
row,Binder,SPOT peptide array binding signal intensity
1,B2,57.5
2,B3,112

# Target: AgHse1
# Experiment: as above
# Procedure, shortened: as §1
row,Binder,SPOT peptide array binding signal intensity
1,B2,≤ 0
2,B3,580

# Target: AgLsb1
# Experiment: as above
# Procedure, shortened: as §1
row,Binder,SPOT peptide array binding signal intensity
1,B2,2
2,B3,54.5

# Target: AgLsb4
# Experiment: as above
# Procedure, shortened: as §1
row,Binder,SPOT peptide array binding signal intensity
1,B2,≤ 0
2,B3,687

# Target: AgMyo5
# Experiment: as above
# Procedure, shortened: as §1
row,Binder,SPOT peptide array binding signal intensity
1,B2,1550
2,B3,≤ 0

# Target: AgNbp2
# Experiment: as above
# Procedure, shortened: as §1
row,Binder,SPOT peptide array binding signal intensity
1,B2,32.5
2,B3,101

# Target: AgRvs167
# Experiment: as above
# Procedure, shortened: as §1
row,Binder,SPOT peptide array binding signal intensity
1,B2,1.67
2,B3,16.7

# Target: AgSho1
# Experiment: as above
# Procedure, shortened: as §1
row,Binder,SPOT peptide array binding signal intensity
1,B2,2
2,B3,329

# Target: AgSla1-D1-D2
# Experiment: as above
# Procedure, shortened: as §1
row,Binder,SPOT peptide array binding signal intensity
1,B2,1
2,B3,116

# Target: AgSla1-D3
# Experiment: as above
# Procedure, shortened: as §1
row,Binder,SPOT peptide array binding signal intensity
1,B2,0.5
2,B3,6

# Target: CaAbp1-D1
# Experiment: as above
# Procedure, shortened: as §1
row,Binder,SPOT peptide array binding signal intensity
1,B2,≤ 0
2,B3,111

# Target: CaAbp1-D2
# Experiment: as above
# Procedure, shortened: as §1
row,Binder,SPOT peptide array binding signal intensity
1,B2,≤ 0
2,B3,39

# Target: CaBbc1
# Experiment: as above
# Procedure, shortened: as §1
row,Binder,SPOT peptide array binding signal intensity
1,B2,≤ 0
2,B3,306

# Target: CaBem1-D1
# Experiment: as above
# Procedure, shortened: as §1
row,Binder,SPOT peptide array binding signal intensity
1,B2,0.5
2,B3,84

# Target: CaBzz1-D1
# Experiment: as above
# Procedure, shortened: as §1
row,Binder,SPOT peptide array binding signal intensity
1,B2,136
2,B3,362

# Target: CaBzz1-D2
# Experiment: as above
# Procedure, shortened: as §1
row,Binder,SPOT peptide array binding signal intensity
1,B2,5.5
2,B3,226

# Target: CaCyk3
# Experiment: as above
# Procedure, shortened: as §1
row,Binder,SPOT peptide array binding signal intensity
1,B2,≤ 0
2,B3,37.5

# Target: CaFus1
# Experiment: as above
# Procedure, shortened: as §1
row,Binder,SPOT peptide array binding signal intensity
1,B2,≤ 0
2,B3,2510

# Target: CaHof1
# Experiment: as above
# Procedure, shortened: as §1
row,Binder,SPOT peptide array binding signal intensity
1,B2,≤ 0
2,B3,1.75

# Target: CaHse1
# Experiment: as above
# Procedure, shortened: as §1
row,Binder,SPOT peptide array binding signal intensity
1,B2,≤ 0
2,B3,62.5

# Target: CaLsb1
# Experiment: as above
# Procedure, shortened: as §1
row,Binder,SPOT peptide array binding signal intensity
1,B2,0.5
2,B3,5

# Target: CaLsb4
# Experiment: as above
# Procedure, shortened: as §1
row,Binder,SPOT peptide array binding signal intensity
1,B2,≤ 0
2,B3,141

# Target: CaMyo5
# Experiment: as above
# Procedure, shortened: as §1
row,Binder,SPOT peptide array binding signal intensity
1,B2,8
2,B3,20.8
